Unmarked numbers belong to inactive results. The source made the active and inactive calls. How the calls were made is not given here.
assay: C difficile toxins, biochemical counterscreen, UDPG substrate absence, confirmatory dose response (AID 720650); details: series mostly up to 19.5 µM; activity change, negative = inhibition: at the top concentration

SMILES | activity change, negative = inhibition [%] | AC50
COc1ccc(C(=O)NC(CC(=O)O)c2cc([N+](=O)[O-])ccc2Cl)c(SC)c1 (stereo not drawn) | 8.05 | –
Nn1c(SCc2ccccc2F)nnc1-c1ccccn1 | 4.52 | –
Cc1ccc(C(=O)Nc2ncc([N+](=O)[O-])s2)cc1 | – | > 39 µM
Cc1ccc(/C=C/c2onc(C)c2S(=O)(=O)N2CCC(C(=O)N3CCN(C)CC3)CC2)cc1 | -9.58 | –
C[N+]1(CCCCSc2ccc(O)cc2)CCCCC1 | – | > 39 µM
CN(c1ccc(O)cc1)c1nc(-c2cccnc2)cs1 | 15 | –
Cn1c(SCc2nnc(-c3ccccc3)o2)nc2ccccc21 | -14.5 | –
Cc1ccc(NNC(=O)C2CCC2)cc1C | – | 0.386 µM (active)
Cn1cc(C(CO)Cc2ccccc2)c2ccccc21 (stereo not drawn) | – | > 39 µM
S=c1[nH]nc(-c2ccccn2)n1/N=C/c1ccc(Cl)cc1 | -5.11 | –
Cc1ccc(C(=O)Nc2ccc(N3CCCCC3)cc2)cc1 | -8.38 | –
N#Cc1ccc(C(=O)N/N=C/c2cn(CC(=O)O)c3ccccc23)c(F)c1 | 13.3 | –
CC1(C)CC(=O)C(C=Nc2ccc(N)cc2)=C(O)C1 | -6.16 | –
Oc1cc(O)cc(/C=C/c2ccc(O)c(O)c2)c1 | 0.027 | –
CCOC(=O)c1ccc(NC(=O)Oc2cc(C)c(Cl)cc2C(C)C)cc1 | -0.216 | –
C/C(=N\NC(=O)CSc1nc2ccccc2c(=O)n1-c1ccccc1C)c1cccs1 | -1.74 | –
COc1ccccc1OCC(=O)Nc1ccc(-c2nnc(-c3ccco3)o2)cc1 | – | > 39 µM
CC1C(=O)NN=C1c1ccc([N+](=O)[O-])cc1 (stereo not drawn) | 2.17 | –
C=CCNc1n[nH]c(=S)s1 | – | > 39 µM
O=C(CNS(=O)(=O)c1ccc([N+](=O)[O-])cc1)N/N=C\c1ccc(O)cc1 | – | 13.2 µM (active)
Oc1ccc2c(ccc3[nH]cnc32)c1 | – | 20.8 µM (active)
O=C(NC(=S)Nc1ccc(O)cc1)c1ccccc1Cl | – | 13.3 µM (active)
Cc1nn2cc(-c3cccc(Cl)c3)cnc2c1Br | -5.76 | –

— PubChem BioAssay AID720650 (Broad Institute, 2013)
